About 4,100 (1.1%) of roughly 370,000 compounds were called active. For the sample, actives were picked, then their nearest neighbours and some compounds at random. Unmarked numbers belong to inactive results.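 The calls were made as follows: active = inhibition above the mean over all tested compounds plus 3 SD (cut at about 3.6% in these data); inactive = the rest.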

This assay in a line: relief of DAX-1 repression of SF-1 activity – cell-based, luminescence, SF-1 (NR5A1), full-length DAX-1, primary screen (AID 652010).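 Also: 0% = DAX-1 cells with DMSO and 100% = cells lacking DAX-1 with DMSO.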 Conditions: HEK293T StAR-luciferase reporter, SF-1/DAX-1 repression relief; at 6.8 µM; stronger effect = higher value.
For orientation: inhibition means the change of the read-out against control, counted positive when it falls. In the case of `O=C(CSc1nnc(-c2cccc(Cl)c2)n1Cc1ccco1)Nc1ccc(OCc2ccccc2)cc1`, the inhibition was -2.28%.

With `CC[C@]12c3[nH]c4cc(CCC(=O)N(C)C)ccc4c3CCN1C(=O)[C@@H](CC(=O)NCCCn1ccnc1)C[C@@H]2C(=O)N1CCN(C(=O)C2CC2)CC1`, the inhibition is -0.23%.

For `CN(Cc1ccccc1)C(=O)COC(=O)/C=C/c1ccc2c(c1)OCO2`, the inhibition was 0.06%.

As for `Cc1ccc(C(=O)Nc2ccc3c(c2)OCCO3)cc1S(=O)(=O)N1CCOCC1`, the inhibition was 1.01%.

For the compound `Cc1ccc(C(=O)Nc2nc(N)n(-c3ccccc3)n2)cc1`, the inhibition was 0.57%.

In the case of `Nc1ncnc2c1ncn2C1OC(CO)CC1O` (stereo not given), the inhibition is -1.04%.

Take `CCC(=O)OCCCN1C(=O)CCC12CCC(c1ccccc1)CC2` (stereo not given): the inhibition was 0.13%.

On to `O=C(N[C@H](Cc1ccccc1)C(=O)N1CCCN(Cc2cccs2)CC1)[C@H]1O[C@@H](n2ccc(=O)[nH]c2=O)[C@H](O)[C@@H]1O`, for which the inhibition is 1.64%.

With `CN[C@H]1C[C@H]2c3cc(N4CCOCC4)ccc3CCN2C[C@H]1[C@H](C)O`, the inhibition was -0.26%.

In the case of `Cc1ccc2nc(-c3cccnc3)c(NC3CCCC3)n2c1`, the inhibition is -0.53%.

As for `Cc1cc(NC(=O)CSC2=NS(=O)(=O)c3cc(Cl)ccc3N2)no1`, the inhibition is -0.79%.

As to `COc1ccc(C(=O)C2CCCN(C(=O)c3cc(C)on3)C2)cc1F` (stereo not given), the inhibition is -0.49%.

For the compound `CCC(NC(=O)C1C2C=CC3(CN(Cc4ccccc4)C(=O)C13)O2)c1ccccc1` (stereo not given), the inhibition is -0.13%.

Regarding `O=C(Nc1ccccc1)Nc1nnc(COc2ccccc2F)s1`, the inhibition was 0.16%.

In the case of `Cc1c(N=Nc2ccc(N(C)C)cc2)c(=O)n(-c2ccccc2)n1C`, the inhibition was 4.03% (active).

In the case of `Nc1nc2cc(Cl)ccc2n1N`, the inhibition was 0.18%.

As for `O=C(N/N=C/c1ccsc1)c1cc(O)cc(O)c1`, the inhibition is -0.09%.

For the compound `O=S1(=O)c2c(cccc2N2CC[C@H](O)C2)O[C@@H]2CCN1C2`, the inhibition is -0.61%.

On to `Cc1sc2nc(SCC(=O)c3ccc(O)c(O)c3)n(Cc3ccco3)c(=O)c2c1C`, for which the inhibition was -0.17%.

As to `COc1cccc(N(C)C(=O)[C@@H](C)[C@@H](O)c2ccc3ccccc3c2)c1`, the inhibition is -0.75%.

`COc1ccc(C(=O)COC(=O)CN2C(=O)C3CC=CCC3C2=O)c(OC)c1` (stereo not given): the inhibition is 1.03%.

With `Cc1ccc(CN2CCC(N3CCC(C(=O)NCC4CCCO4)CC3)CC2)o1` (stereo not given), the inhibition is 0.9%.

Take `O=C(Nc1ccccc1C(=O)N1CCOCC1)c1ccc(Cl)cc1`: the inhibition was -0.37%.

With `O=C(Nc1ccc2c(c1)CCC2)c1ccc(Br)s1`, the inhibition was 11.2% (active).

As for `CC(C)(C)c1cnnn1-c1ccc([N+](=O)[O-])cc1`, the inhibition is 0.31%.

On to `Brc1ccc(C2CC(c3ccccc3)=Nc3ccccc3N2)cc1` (stereo not given), for which the inhibition is 3.86% (active).

As for `CCOC(=O)C1=C(C)NC2=C(C(=O)CC(C)(C)C2)C1c1ccc2c(c1)OCO2` (stereo not given), the inhibition was -0.98%.

As for `CCCOc1ccc(Oc2c(Cl)cnn(Cc3cccc4ccccc34)c2=O)cc1`, the inhibition is 0.1%.

As to `COC(=O)C(C(=O)OC)c1ccccc1NS(=O)(=O)c1cccc2ccccc12`, the inhibition was 0.06%.

Take `COC(=O)c1ccc(CSc2nnc(NC(C)C)s2)cc1`: the inhibition was -0.08%.

Turning to `Cc1[nH]nc(-c2ccc(OCc3cnn(-c4ccccc4)c3)cc2O)c1Oc1ccc(Cl)cc1`, the inhibition is -0.45%.

Take `CC(C)(C)C1CCC(=NNC(=O)c2ccc(Br)o2)CC1` (stereo not given): the inhibition was 2.87%.

As to `CN1C[C@]2(C=C3CCCCC3n3c(=O)n(-c4ccccc4)c(=O)n32)N=C1NC(=O)c1ccccc1` (stereo not given in full), the inhibition was -0.17%.

Regarding `O=C(c1cnn2ccccc12)N1CCc2ccccc21`, the inhibition was 6% (active).

Take `CNCC(O)c1ccc(O)c(O)c1` (stereo not given): the inhibition is 5.84% (active).

In the case of `CN(C)CCN(C(=O)C1=COCCO1)c1nc2ccc(Cl)cc2s1`, the inhibition is 4.61% (active).

On to `COc1ccc(Nc2ncc(F)c(N3CCOCC3)n2)cc1`, for which the inhibition was 4.78% (active).

With `O=C(NNC(=S)NC1CCCCC1)c1ccccc1Cl`, the inhibition is 2.28%.

`Cc1cc(NC(=O)COc2ccccc2C#N)no1`: the inhibition was 4.34% (active).

`O=C(CSc1nnc(-c2ccco2)o1)NCC(=O)c1ccccc1`: the inhibition is 1.51%.

With `Clc1ccc(-n2c(COc3ccccc3)nnc2SCc2nc3ccccc3[nH]2)cc1`, the inhibition is 0.06%.

With `CC(C)CNc1cccc2c1S(=O)(=O)N(Cc1cn(Cc3ccccc3C(F)(F)F)nn1)Cc1ccccc1O2`, the inhibition is 0.13%.

On to `O=S(=O)(Oc1ccccc1C(=S)N1CCOCC1)c1ccc(Cl)cc1`, for which the inhibition is 3.63% (active).

Regarding `O=NN(CCCl)C(=O)NCCc1cccc[n+]1[O-]`, the inhibition is -0.61%.

`O=C(Nc1ccc(N2CCOCC2)c(Cl)c1)c1ccc(S(=O)(=O)N2CCOCC2)cc1`: the inhibition is -0.43%.

For `C=CCn1c(SCC(=O)/C(C#N)=C(\C)N)nc2sc(C)c(C)c2c1=O`, the inhibition is -0.39%.

`O=C(NCCN1C(=O)S/C(=C\c2cccnc2)C1=O)c1ccc(S(=O)(=O)N2CCCC2)cc1`: the inhibition was -0.2%.

On to `O=C(c1cc(COc2ccc(F)cc2F)on1)N1CCOCC1`, for which the inhibition was 1.39%.

Regarding `Cc1ccc(C(=O)N(Cc2ccccn2)CC2CCCO2)cc1` (stereo not given), the inhibition is 0.03%.

Turning to `Cc1ccc(NC(=S)Nc2ncccc2C)c(C)c1`, the inhibition is 4.16% (active).

Take `CCNC(=O)c1sccc1-n1cccc1`: the inhibition was -0.31%.

In the case of `CCc1ccc2oc(-c3ccc(N)cc3)nc2c1`, the inhibition was 5.85% (active).

As for `COc1ccc(S(=O)(=O)NCC(=O)NC2CC2)cc1OC`, the inhibition is -0.86%.

Take `O=C(Nc1cc(-c2nc3ncccc3o2)ccc1Cl)c1ccco1`: the inhibition was -1.38%.

For `COC(=O)c1c(-c2ccc(OC)cc2)c2c(c3c4cc(OC)ccc4n(S(=O)(=O)c4ccc(F)cc4)c13)C(=O)N(C)C2`, the inhibition was -2.04%.

As for `CC(=O)c1ccc(S(=O)(=O)NCC2CCN(C(=O)C(=O)c3cccs3)CC2)cc1`, the inhibition is -0.63%.

As to `CCOC(=O)N1CCN(S(=O)(=O)c2ccc3c(c2)C(C)C(=O)N3)CC1` (stereo not given), the inhibition is 0.76%.

In the case of `Fc1ccc2cnc(-c3ccccc3)cc2c1`, the inhibition is 9.42% (active).

In the case of `O=C(COc1ccc(Cl)cc1)N1CCN(S(=O)(=O)c2ccc(Cl)cc2)CC1`, the inhibition was -0.62%.

Regarding `CC1CC(C)CN(CCC(=O)Nc2ccc3c(c2)CCC3)C1` (stereo not given), the inhibition was -0.49%.

Regarding `O=C(CSc1nc2ccccc2s1)NN=Cc1ccc(O)cc1O`, the inhibition is -0.65%.

On to `CCOC(=O)c1c(S(=O)(=O)Nc2cccc(Cl)c2)c(C)n(C)c1C`, for which the inhibition is 1.63%.

Turning to `C#CCNC(=O)C[C@H]1C[C@@]2(C(=O)OC)C(=C[C@H](C(C)C)O[C@@H]2C2CC2)N(Cc2ccco2)C1=O`, the inhibition was 0.65%.

For `C=CCN1C(=O)[C@H](CC(=O)N2CCN(C(=O)OCC)CC2)[C@@]2(C(=O)OCC)CCCC=C12`, the inhibition is -0.21%.

On to `COc1ccc(CNC(=O)c2ccc3oc(C(C)C)nc3c2)cc1`, for which the inhibition is 3.41%.

In the case of `Cc1ccccc1OCCC(=O)OCC(=O)NCCc1ccc(S(N)(=O)=O)cc1`, the inhibition was 2.36%.

Consider `Cc1cc(=O)[nH]c(SCC(=O)Nc2ccc(F)cc2F)n1`, for which the inhibition was 0.67%.

As for `COc1cccc(CSc2nnc(-c3cccnc3)n2Cc2ccccc2)c1`, the inhibition was 1.04%.

For `CN(CCc1ccccc1)c1ccc([N+](=O)[O-])cn1`, the inhibition was -0.34%.

Turning to `COC(=O)C1CN(CCc2ccccc2)CCS(=O)(=O)N1Cc1cccc(Cl)c1` (stereo not given), the inhibition is -1.7%.

Consider `Cc1cccc(N(CC(=O)Nc2ccc(-c3nc4ccc(C)cc4s3)cc2)S(C)(=O)=O)c1`, for which the inhibition is 1.57%.

As to `Cc1nn(Cc2ccc(Cl)c(Cl)c2)c(C)c1NC(=O)c1cc(C2CC2)on1`, the inhibition is -1.2%.

Regarding `C=CCN1C(=O)[C@@H](CC(=O)N2CCN(C(=O)OCC)CC2)[C@]2(C(=O)OCC)CCCCC/C=C/12`, the inhibition is 1.04%.

Take `O=C(NCc1ccco1)c1nn2cccnc2c1Cl`: the inhibition was 0.65%.

As to `CN(C)c1ccc(NC(=O)NC2CCCCN(Cc3ccc(Cl)cc3)C2=O)cc1` (stereo not given), the inhibition was -1.13%.

For `CC(=O)c1ccc(NC(=O)CCc2nnc3ccc(NCc4ccco4)nn23)cc1`, the inhibition was 4.34% (active).

Consider `CCCCSc1nnc(-c2ccc(NC(=O)CC)cc2)n1C`, for which the inhibition was -0.29%.

In the case of `COCCNC(=S)N(C)[C@H]1C[C@H]2c3[nH]c4ccccc4c3CCN2C[C@H]1[C@H](C)O`, the inhibition is 1.22%.

Regarding `Cc1cc2oc(C(=O)Nc3c(C)n(C)n(-c4ccccc4)c3=O)c(C)c2cc1Cl`, the inhibition is -0.22%.

Turning to `CCOc1ccc(S(=O)(=O)Nc2cccc(C(=O)NCC3(N4CCCCC4)CCCCC3)c2)cc1`, the inhibition was 6.71% (active).

As for `COc1ccccc1Cc1c(-c2ccc(F)cc2)nc2ccc(C)cn12`, the inhibition was 4.57% (active).

In the case of `O=C1CC[C@@H](COc2ccc3[nH]cc(-c4ccccc4)c3c2-c2ccccc2)N1`, the inhibition is -0.82%.

As to `CC(=O)C1(C(=O)Nc2nccs2)CC(c2ccccc2C(F)(F)F)=NO1` (stereo not given), the inhibition was -0.45%.

On to `C[C@H](C(=O)N(C)c1ccccc1)[C@@H](O)c1ccc2ccccc2c1`, for which the inhibition is 0.19%.

Take `O=C(Nc1ccc2nc3n(c(=O)c2c1)CCCC3)c1ccc(Cl)nc1`: the inhibition is -1.19%.

Regarding `COc1ccc(C(=O)CSc2nnc(NC(=O)C3CC(=O)N(c4cccc(OC)c4)C3)s2)cc1` (stereo not given), the inhibition is -0.22%.

With `Cc1cccc(NC(=S)N2CCC(C(=O)c3ccc(F)cc3)CC2)c1`, the inhibition was 0.4%.

Take `COc1ccc(/C=C/C(=O)Nc2ccc(C34CC5CC(CC(O)(C5)C3)C4)cc2)cc1OC`: the inhibition is 8.95% (active).

For `CCCCNc1cccc2c1S(=O)(=O)N[C@@H](C)CO2`, the inhibition is -0.56%.

`COc1cccc(NS(=O)(=O)c2ccc(-c3coc(C)n3)cc2)c1`: the inhibition was -0.43%.

The values are drawn from PubChem BioAssay AID652010 (The Scripps Research Institute Molecular Screening Center, 2013).
